Results on 56 molecules are retold here after the antibiotic and cytotoxicity screens of Wong et al. (2023).

Out of some 39,000 compounds screened, about 3,300 (8.5%) were called active. For the sample, actives were picked, then their nearest neighbours and some compounds at random.

The test system of the assay is HepG2. The assay can be described thus: cytotoxicity call (relative viability < 0.9). The note with it: 10 µM.
As for `C[C@@H]1CCCCO[C@H](CN(C)S(=O)(=O)c2ccc(F)cc2)[C@H](C)CN([C@@H](C)CO)C(=O)c2cc(NC(=O)NC3CCCCC3)ccc2O1`, the cytotoxicity call was “inactive”.
For `COC1=C(OC)C(=O)C(CCCCCCCCCC[P+](c2ccccc2)(c2ccccc2)c2ccccc2)=C(C)C1=O`, the cytotoxicity call was “active”.
With `COc1ccc(-n2c(C)cc(CN)c2C)cc1`, the cytotoxicity call was “inactive”.
As for `CC(=O)N1[C@@H](CO)[C@H](c2ccccc2)C12CN(C(=O)CN1CCOCC1)C2`, the cytotoxicity call was “inactive”.
The result for `COc1ccc(CN(C)C[C@@H]2OCCCC[C@H](C)Oc3ccc(NC(=O)Nc4c(C)noc4C)cc3C(=O)N([C@@H](C)CO)C[C@H]2C)cc1` reads “inactive”; that for `C[C@@H]1CN([C@H](C)CO)S(=O)(=O)c2ccc(C#CC3CC3)cc2O[C@H]1CN(C)Cc1cccc(F)c1`, “inactive”.
Regarding `COc1ccc(cc1)S(=O)(=O)N1CC[C@]2(CC1)CN([C@@H](CO)c1c2c2ccc(cc2n1C)OC)C(=O)CN(C)C`, the cytotoxicity call was “inactive”.
Consider `C[C@H]1CN([C@@H](C)CO)C(=O)Cc2cc(NC(=O)Cn3cnnn3)ccc2O[C@H]1CN(C)S(=O)(=O)c1cccs1`, for which the cytotoxicity call is “inactive”.
Turning to `C[C@@H]1CCCCO[C@@H](CN(C)C(=O)NC2CCCCC2)[C@@H](C)CN([C@@H](C)CO)C(=O)c2cc(NS(=O)(=O)c3ccc(Cl)cc3)ccc2O1`, the cytotoxicity call is “inactive”.
Take `C[C@H](CO)N1C[C@H](C)[C@@H](CN(C)C(=O)C2CC2)OCc2cnnn2CCCC1=O`: the cytotoxicity call was “inactive”.
The entry for `C[C@@H]1CN([C@@H](C)CO)C(=O)c2cc(NC(=O)Nc3cccc4ccccc34)ccc2O[C@@H](C)CCCCO[C@@H]1CN(C)S(=O)(=O)c1cccs1` is “inactive”; for `C[C@@H]1CN([C@@H](C)CO)C(=O)c2c(c3ccccc3n2C)-c2ccccc2CO[C@H]1CN(C)C(=O)c1ccc(F)cc1` it is “inactive”; for `C[C@@H]1CN([C@@H](C)CO)C(=O)c2cc(NS(=O)(=O)c3ccc(F)cc3)ccc2O[C@H]1CN(C)Cc1ccc(Cl)c(Cl)c1` it is “inactive”.
Consider `O=C(CC(=O)N1CCOCC1)N1CCOCC1`, for which the cytotoxicity call is “inactive”.
Regarding `C=CCC[C@@H](Cc1ccc(F)cc1)C(=O)OC[C@@H](NC(=O)[C@@H](CC=C)CC(=O)N(CCO)Cc1ccccc1)c1ccccc1`, the cytotoxicity call is “active”.
As for `NC[C@@H]1CC(=O)N(Cc2ccccc2)C1`, the cytotoxicity call is “inactive”.
Regarding `COc1ccc(S(=O)(=O)N(C)C[C@@H]2OCCCC[C@H](C)Oc3ccc(NC(=O)NC4CCCCC4)cc3C(=O)N([C@@H](C)CO)C[C@@H]2C)cc1`, the cytotoxicity call was “inactive”.
As to `C=CCC[C@@H](Cc1ccc(F)cc1)C(=O)OC[C@@H](Cc1c[nH]c2ccccc12)NC(=O)[C@H](CC=C)CC(=O)N[C@@H](CO)Cc1ccccc1`, the cytotoxicity call was “inactive”.
Regarding `C[C@@H]1CN([C@@H](C)CO)C(=O)c2cc(NS(=O)(=O)c3ccccc3)ccc2O[C@@H](C)CCCCO[C@H]1CN(C)C(=O)Nc1cccc2ccccc12`, the cytotoxicity call is “active”.
Consider `C[C@H]1CN([C@@H](C)CO)C(=O)c2cc(NS(C)(=O)=O)ccc2O[C@@H]1CN(C)Cc1ccc(C(F)(F)F)cc1`, for which the cytotoxicity call was “inactive”.
The entry for `COc1ccc(NC(=O)Nc2ccc3c(c2)C(=O)N([C@@H](C)CO)C[C@@H](C)[C@H](CN(C)C(=O)Nc2cccc4ccccc24)OCCCC[C@@H](C)O3)cc1` is “inactive”.
The entry for `C[C@@H]1CCCCO[C@H](CN(C)CC2CC2)[C@H](C)CN([C@@H](C)CO)C(=O)c2cc(NC(=O)Nc3ccc(F)cc3)ccc2O1` is “inactive”.
Turning to `COc1ccc(C(=O)Nc2ccc3c(c2)C(=O)N(C)[C@H]2CC[C@H](CC(=O)NCC4CC4)O[C@@H]2CO3)cc1`, the cytotoxicity call is “inactive”.
Regarding `C[C@@H]1CCCCO[C@@H](CN(C)C(=O)Nc2ccc3c(c2)OCO3)[C@H](C)CN([C@H](C)CO)C(=O)c2cc(NC(=O)Nc3ccccc3)ccc2O1`, the cytotoxicity call is “active”.
For `C[C@H](CO)N1C[C@H](C)[C@H](CN(C)Cc2ccc(C(=O)Nc3ccccc3N)cc2)Oc2ccc(NC(=O)Nc3ccc4c(c3)OCO4)cc2C1=O`, the cytotoxicity call was “inactive”.
Take `Cc1csc2sc(COC(=O)Nc3ccccc3)c(C)c12`: the cytotoxicity call was “inactive”.
For `CNC(=O)C[C@H]1CC[C@@H]2[C@H](COc3ccc(NC(=O)c4ccc(C(F)(F)F)cc4)cc3C(=O)N2C)O1`, the cytotoxicity call is “inactive”.
`C[C@H]1CN([C@@H](C)CO)S(=O)(=O)c2ccc(C#Cc3ccncc3)cc2O[C@@H]1CN(C)S(=O)(=O)c1ccccc1`: the cytotoxicity call was “active”.
For the molecule `CO[C@@H]1CN(C)C(=O)c2cc(NC(=O)Nc3ccccc3F)ccc2OC[C@H](C)N(Cc2ccccc2C(=O)O)C[C@H]1C`, the cytotoxicity call is “inactive”.
For the molecule `CC(C)CC#Cc1cnc2c(c1)C(=O)N([C@@H](C)CO)C[C@@H](C)[C@H](CN(C)S(=O)(=O)c1ccccc1)O2`, the cytotoxicity call was “inactive”.
The entry for `CC(=O)Oc1ccc(C(c2ccc(OC(C)=O)cc2)c2ccccn2)cc1` is “inactive”; for `N[C@H]1CCCC[C@@H]1OCc1ccccc1` it is “inactive”.
Turning to `O=C(C[C@@H]1CC[C@H]2[C@@H](COC[C@@H](O)CN2C(=O)Nc2ccc(Cl)cc2)O1)NCCc1ccncc1`, the cytotoxicity call is “inactive”.
The result for `C[C@H](CO)N1C[C@H](C)[C@H](CN(C)S(=O)(=O)c2ccc(Cl)cc2)Oc2ccc(NC(=O)CCN3CCOCC3)cc2C1=O` reads “inactive”; that for `CC(=O)O[C@H]1[C@H](O)[C@H](O)[C@H](O[C@@H]2[C@@H](Oc3cc(O)c4c(=O)cc(-c5ccc(O)c(O)c5)oc4c3)O[C@@H](C(=O)O)[C@H](O)[C@@H]2O)O[C@@H]1C`, “inactive”; that for `COc1cc(-c2cc(=O)c3c(s2)N(c2ccc(OC)c(OC)c2)[C@@H](c2ccc(O)c(OC)c2)CC3=O)ccc1O`, “inactive”.
Regarding `C[C@@H]1CN([C@H](C)CO)C(=O)Cc2cc(NC(=O)CCCCCC(=O)Nc3ccccc3N)ccc2O[C@@H]1CN(C)CC1CCCCC1`, the cytotoxicity call was “inactive”.
The entry for `C[C@H]1CN([C@@H](C)CO)C(=O)Cc2cc(NC(=O)Nc3ccc(C(F)(F)F)cc3)ccc2O[C@@H]1CN(C)CC1CCCCC1` is “inactive”; for `CC(C)NC(=O)Nc1ccc2c(c1)CC(=O)N([C@H](C)CO)C[C@@H](C)[C@H](CN(C)S(=O)(=O)c1ccccc1)O2` it is “inactive”; for `C[C@@H]1CN([C@H](C)CO)C(=O)c2cc(NC(=O)Cn3cnnn3)ccc2O[C@@H]1CN(C)S(=O)(=O)c1cn(C)cn1` it is “inactive”.
Consider `CCNC(=O)c1cc2c(c(-c3cccc(-c4cccc(F)c4)c3)n1)[C@H](CCO)N([S@@](=O)C(C)(C)C)C2`, for which the cytotoxicity call is “active”.
The entry for `C[C@H](CO)N1C[C@H](C)[C@@H](CN(C)Cc2ccc(C(=O)Nc3ccccc3N)cc2)Oc2c(NS(C)(=O)=O)cccc2C1=O` is “inactive”; for `Cc1noc(C)c1NC(=O)Nc1ccc2c(c1)C(=O)N([C@H](C)CO)C[C@@H](C)[C@H](CN(C)C(=O)Nc1ccc(C(F)(F)F)cc1)OCCCC[C@@H](C)O2` it is “inactive”; for `CN(C)CC#Cc1ccc([C@H]2[C@H](CO)N3C(=O)CN(C(=O)CN(C)C)C[C@@H]23)cc1` it is “inactive”.
On to `Cc1noc(C)c1NC(=O)N(C)C[C@@H]1Oc2ccc(NC(=O)CCN3CCOCC3)cc2C(=O)N([C@@H](C)CO)C[C@H]1C`, for which the cytotoxicity call is “inactive”.
Turning to `C[C@@H]1CN([C@@H](C)CO)C(=O)c2cc(NC(=O)Nc3cccc4ccccc34)ccc2O[C@H]1CN(C)Cc1ccccc1`, the cytotoxicity call is “inactive”.
The result for `C[C@@H]1CN([C@@H](C)CO)C(=O)c2cccc(NC(=O)C3CCCCC3)c2O[C@@H]1CN(C)S(=O)(=O)c1cn(C)cn1` reads “inactive”; that for `S=C1SCN(Cc2ccccc2)CN1Cc1ccccc1`, “active”; that for `Cl.O=C1CC2(CCCC2)CC(=O)N1CCCCN1CCN(c2ncccn2)CC1`, “active”.
Consider `O=C(C[C@H]1C=C[C@H](NC(=O)c2cnccn2)[C@H](CO)O1)NCc1ccccc1F`, for which the cytotoxicity call is “inactive”.
Take `CN1CCN(C(=O)C[C@@H]2CC[C@H]3[C@H](COc4ccc(NC(=O)c5ccc(F)c(F)c5)cc4C(=O)N3C)O2)CC1`: the cytotoxicity call was “inactive”.
For the molecule `COc1ccccc1OC[C@@H](O)COC(N)=O`, the cytotoxicity call is “inactive”.
Regarding `C[C@@H]1CN([C@H](C)CO)C(=O)c2cc(C#Cc3cccnc3)cnc2O[C@H]1CN(C)S(=O)(=O)c1ccccc1F`, the cytotoxicity call was “inactive”.
Turning to `C[C@@H]1CCCCO[C@H](CN(C)C(=O)Nc2ccc(C(F)(F)F)cc2)[C@H](C)CN([C@H](C)CO)C(=O)c2cc(NC(=O)Cc3ccccc3)ccc2O1`, the cytotoxicity call was “inactive”.
As to `Cc1noc(C)c1S(=O)(=O)N(C)C[C@@H]1Oc2ccc(NC(=O)Nc3ccccc3)cc2CC(=O)N([C@@H](C)CO)C[C@H]1C`, the cytotoxicity call is “inactive”.
For the molecule `O=C1O[C@@H](c2ccccc2)[C@@H](c2ccccc2)N2[C@@H](c3ccccc3OCCO)[C@]3(C(=O)Nc4ccc(C#CC5=CCCCC5)cc43)[C@@H](C(=O)N3CCCCCCC3)[C@H]12`, the cytotoxicity call was “active”.
